Compound activity from PubChem.
In the library only some 2.4% were active in any assay of this set; here they are far more common.
POLI inh: inhibitors of human DNA polymerase iota; Potency, µM (highest dose often 115 µM), inactives show at the highest dose activity, negative = inhibition, actives largely listed as inhibitors; 390,000 compounds, 1% hits; Pol iota fluorescent replication assay, 10 min; Q9UNA4
Target sequence (Q9UNA4 whole entry, looked up): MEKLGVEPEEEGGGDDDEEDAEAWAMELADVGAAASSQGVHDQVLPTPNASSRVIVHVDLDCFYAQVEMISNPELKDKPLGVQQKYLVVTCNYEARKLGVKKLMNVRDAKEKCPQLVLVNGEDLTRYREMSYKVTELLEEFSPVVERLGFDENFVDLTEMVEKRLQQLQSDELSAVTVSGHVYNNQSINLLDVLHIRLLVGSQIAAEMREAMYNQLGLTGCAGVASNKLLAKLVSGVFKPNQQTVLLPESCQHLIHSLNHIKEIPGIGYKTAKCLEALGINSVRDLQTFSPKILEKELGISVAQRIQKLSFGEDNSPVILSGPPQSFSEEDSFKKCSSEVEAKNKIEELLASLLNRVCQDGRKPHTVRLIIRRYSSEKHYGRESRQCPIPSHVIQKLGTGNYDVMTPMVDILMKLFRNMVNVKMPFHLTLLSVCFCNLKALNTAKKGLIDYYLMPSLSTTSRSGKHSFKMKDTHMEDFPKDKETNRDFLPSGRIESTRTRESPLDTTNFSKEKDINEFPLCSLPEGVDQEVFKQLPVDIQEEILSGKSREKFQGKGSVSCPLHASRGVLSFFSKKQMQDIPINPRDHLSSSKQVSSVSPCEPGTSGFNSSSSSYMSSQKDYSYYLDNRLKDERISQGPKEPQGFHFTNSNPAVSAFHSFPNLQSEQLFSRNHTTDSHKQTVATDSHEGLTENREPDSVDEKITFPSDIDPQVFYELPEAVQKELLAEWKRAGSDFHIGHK
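Fluorescent replication assay read twice, at 0 min and 10 min after adding 50 nM (final) substrate. Enzyme (10 nM) and compounds were first incubated 15 min at room temperature; enzyme-free buffer wells were negative controls.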
FEN1 inh: inhibitors of human flap endonuclease 1; AID 588795; 390,000 compounds, 0.35% hits; P39748; Potency, µM (series often up to 114 µM), without a hit: top-dose activity change, negative = inhibition, usual class: inhibitors; Recombinant FEN1 flap cleavage, fluorescence, 15 min; note: % is set by controls: 0 for no effect and ±100 for the full control effect; nearly all actives have a fitted effect of over 65% in size
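Nuclease activity of 10 nM FEN1 was measured after 15 min of room-temperature exposure to titrated compounds, by adding 50 nM flap substrate and reading plates at 0 and 15 min.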
Pol beta inh: DNA polymerase beta (human) inhibition; P06746; Pol beta primer extension/strand displacement, fluorescence kinetic; Potency, µM (doses to about 114 µM), for the others: at the top dose activity change, negative = inhibition, most hits filed as inhibitors; 340,000 compounds, 1.3% hits; AID 485314; note: % is set by controls: 0 for no effect and ±100 for the full control effect
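Curves were derived by four-parameter Hill fits of normalized qHTS data. The kinetic fluorescent primer-extension read was taken at 0 and 10 min after 50 nM substrate, following a 15 min room-temperature preincubation of 10 nM enzyme with compounds.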
Pol kappa inh: DNA polymerase kappa (human) inhibition; Potency, µM (titrated, usually from 107 µM), without a hit: at the highest dose activity, negative = inhibition, most hits filed as inhibitors; purified Pol kappa, fluorescent DNA synthesis assay, 10 min; 400,000 compounds, 0.53% hits; Q9UBT6; note: % is set by controls: 0 for no effect and ±100 for the full control effect
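50 nM final substrate added after 15 min RT preincubation of 10 nM Pol kappa with compound; fluorescence read at 0 and 10 min.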
WRN helicase inh: inhibitors of human WRN helicase | Q14191 | WRN helicase unwinding, fluorescent forked duplex, kinetic | Potency, µM (series often up to 114 µM), for inactives: top-dose activity change, negative = inhibition, most hits filed as inhibitors | 360,000 compounds, 0.46% hits; note: % is set by controls: 0 for no effect and ±100 for the full control effect; nearly all actives have a fitted effect of over 55% in size
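Kinetic fluorescence helicase assay: unwinding of a quenched forked DNA duplex (100 nM final) with 2 mM ATP final raises red fluorescence (525/598 nm). Compounds sat 15 min at room temperature with 20 nM WRN beforehand.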
POLH inh: inhibitors of human DNA polymerase eta; 390,000 compounds, 1.2% hits; recombinant Pol eta, fluorescent DNA replication assay; Potency, µM (top dose mostly 114 µM), inactives show at the highest dose activity change, negative = inhibition, most hits filed as inhibitors; Q9Y253; note: % is set by controls: 0 for no effect and ±100 for the full control effect
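Pol eta at 10 nM preincubated with compounds 15 min at room temperature; reaction started with fluorescent substrate (50 nM final) and read kinetically at 0 and 10 min.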
Numbers without * were called inactive; ? = inconclusive; / = no result given; [ ] = dose if it differs, or a comment. Calls come from the whole dose curve; as a rule, active = well fitted curve in the direction sought with a large enough effect; inconclusive = small, poorly fitted or top-dose-only effect, or another doubt; inactive = no such curve, though single readings can be large; an effect the other way counts as inactive or inconclusive. Potency is the fitted concentration of half-maximal effect.

SMILES | POLI inh | FEN1 inh | Pol beta inh | Pol kappa inh | WRN helicase inh | POLH inh
Cc1ccc(S(=O)(=O)NCCCN(C)C)cc1 | 7% | -2% | -18% | -1% | 4% | -3%
C=CCOc1c(Cl)cc(CNc2ccc(N(C)C)cc2)cc1OC | 8.9µM* | -15% | -24% | -20% | -9% | -6%
CCOc1ccc(NC(=O)C2C3C=CC4(CN(C(C(=O)OC)C(C)C)C(=O)C24)O3)cc1 (centres undefined) | -12% | -5% | 2% | 14% | -8% | -19%
O=C(c1c(F)c(F)c(F)c(F)c1F)N1CCN(Cc2ccc3c(c2)OCO3)CC1 | -24% | 0% | / | 11% | -5% | -4%
CCOC(=O)c1cc(C#N)c(N2CCN(c3ccccn3)CC2)nc1-c1ccccc1 | 17% | 0% | 8% | -10% | -3% | -1%
COc1ccc(NC(=O)c2ccco2)cc1NC(=O)c1ccc(C)cc1 | 9% | -3% | 25% | -4% | -1% | -15%
O=C(O)c1cc(S(=O)(=O)Nc2ccc3oc(=O)sc3c2)ccc1O | ? | -23% | 50µM* | ? | 28µM* | 14µM*
O=c1nccc(Nc2ccccc2)[nH]1 | 26% | -5% | ? | -5% | -1% | -13%
Cc1c2c(c(O)c3c(O)cccc13)C(=O)O[C@H]2C1C(N(C)C)C(O)=C(C(N)=O)C(=O)[C@H]1O (some centres undefined) | / | / | / | 0.47µM* | / | /
O=C(N/N=C/c1ccccn1)c1cc(-c2cccc3ccccc23)n[nH]1 | 31% | -6% | 1% | -2% | 1% | 14%
COc1cc(-c2nnc(SCCOc3ccc(Cl)cc3C)o2)cc(OC)c1OC | -10% | -18% | 6% | -6% | / | -16%
CCC(C)N1C(=O)/C(=C/c2c(NCCCOC(C)C)nc3c(C)cccn3c2=O)SC1=S (centres undefined) | 13% | ? | 28µM* | -7% | -22% | 22µM*
COC(CNC(=O)c1cccnc1)OC | -16% | -2% | 34% | 12% | 9% | -7%
CC(=O)[C@@H]1[C@@H]2C(=O)N(Cc3ccccc3)C(=O)[C@@H]2C2c3ccccc3C=CN21 (some centres undefined) | ? | -14% | 23% | 0% | -6% | ?
O=C(O)CSc1c2c(nc3cc(C(=O)Nc4ccc(F)c(Cl)c4)ccc13)CCCC2 | ? | ? | 20% | -10% | -6%[11.6 µM] | 50µM*
O=C(O)C1=C[C@@H](c2csc3ccccc23)C[C@@H](OCc2ccc(CO)cc2)O1 | 11% | -2% | -13% | 10% | 7% | -13%
Cc1cc(Cl)n2c(nc3ccccc32)c1C#N | 22µM* | -22% | 89µM* | -4% | ? | 40µM*
Cc1oc2ccc(O)c(CN3CCN(Cc4ccccc4)CC3)c2c1C(=O)Nc1cccc(Cl)c1C | ? | -3% | 38% | 14% | / | -8%
CCNc1ccc(Br)cc(C(=O)/C=C/c2ccc(Cl)cc2)c1=O | ? | -4% | 28µM* | ? | -15%[11.6 µM] | 40µM*
O=C(CCCn1c(=S)[nH]c2cc3c(cc2c1=O)OCO3)NCc1cccc(Cl)c1 | 45µM* | ? | 1% | ? | -3%[11.6 µM] | -17%
O=[N+]([O-])c1cc(/C=N\Nc2nc(-c3ccccc3)cs2)ccc1O | ? | ? | 40µM* | -25% | ? | 79µM*
CC(C)OC(=O)NC(Nc1ccccc1C(=O)O)(C(F)(F)F)C(F)(F)F | 11% | -12% | 16% | 4% | 0% | -5%
NC(=O)c1ccccc1NC(=O)/C=C/c1ccc(Cl)cc1 | 7%[58.9 µM] | 0% | -1% | -9% | -6% | -3%
Cc1ccc(-c2cn3cccnc3n2)cc1 | 134% | -5% | -1% | -4% | -4% | -12%
CCCc1cc2c(-c3ccccc3)cc(=O)oc2cc1OCc1ccc(C(=O)O)o1 | -11% | -18% | ? | -12% | -2%[11.6 µM] | 79µM*
SMILES | POLI inh | FEN1 inh | Pol beta inh | Pol kappa inh | WRN helicase inh | POLH inh
Cc1ncc(CO)c2c1Oc1nc(-c3ccccc3)nc(SCC(=O)N(C)c3ccccc3)c1C2 | / | / | 56µM* | / | / | /
O=C1c2cccc3cccc(c23)C(=O)C1(O)O | 112% | 1µM* | / | -6% | 20µM* | -23%
CC(C)OC(=O)c1c2c(n3ccccc13)C(=O)c1ccccc1C2=O | 75% | ? | -5% | -3% | 89µM* | ?
O=C(Nc1ncc([N+](=O)[O-])s1)c1ccccc1Br | 28µM* | 15% | ? | ? | -12% | 50µM*
CC(C)CCCC(C)CCCC(C)CCCC(C)C(=O)O (centres undefined) | / | / | / | 30µM* | / | /
Cc1ccc(-n2cccc2/C=C2\C(=N)N3N=C(C(C)C)SC3=NC2=O)cc1 | 12% | ? | 28µM* | -11% | -6% | -12%
Cc1cc2nc(-c3ccccc3)c(Cc3ccsc3)n2c(C)c1Br | / | / | / | / | -5% | /
Cc1ccc(-c2nn(CCC(=O)O)cc2/C=C\C(=O)c2ccc(Br)cc2)cc1 | 40µM* | -2% | -23% | 4% | ? | 79µM*
C/C(=N\Nc1nc(-c2cc(C)ccc2C)cs1)c1cc2c(ccc3ccccc32)oc1=O | ? | -10% | ? | 79µM* | -30% | -18%
CC(=O)Nc1ccc(S(=O)(=O)O)c2cc(S(=O)(=O)O)c(N=Nc3ccc(N=Nc4ccc(S(=O)(=O)O)cc4)c4ccc(S(=O)(=O)O)cc34)c(O)c12 | 3.2µM* | 1.3µM* | / | 1.4µM* | / | /
CCOC(=O)CS(=O)(=O)c1nc(-c2ccccc2)cc(C(F)(F)F)n1 | -16% | -5% | 1% | -20% | 56µM* | -2%
Cc1cc(/C(N)=N/OC(=O)c2cccc(Cl)c2)no1 | -33%[58.9 µM] | -10% | 89µM* | -11% | ? | -12%
FC(F)(F)COCC(F)(F)F | / | / | / | 5%[19.4 µM] | / | /
COc1cccc(C(=O)/C=C/Nc2ccc(S(=O)(=O)Nc3cnc4ccccc4n3)cc2)c1 | ? | 1% | 3% | -14% | ? | 16µM*
Cc1ccc(C)c2c1NC(C(=O)O)C1CC=CC21 (centres undefined) | 11µM* | 18µM* | / | 3.2µM* | / | /
CCOC(=O)c1ccc(N=Nc2c(C)[nH]n(-c3ccccc3)c2=O)cc1 | 6% | -7% | ? | -8% | 5% | -8%
Nc1nc2c(c(=O)[nH]1)CN(Cc1ccccc1)CC2 | 64% | 20% | / | 4% | -2% | -21%
CC1(C)S[C@@H]2[C@H](NC(=O)C3(N)CCCCC3)C(=O)N2[C@H]1C(=O)O | / | / | / | 6%[19.4 µM] | / | /
